Experiment [1] is described as follows: NCI Yeast Anticancer Drug Screen. Data for the rad50 strain (AID 155).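 Further: 0% = growth of vehicle-only cultures of the same strain.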 Particulars: S. cerevisiae rad50 strain growth inhibition; at 50.0 µM; active compounds read high. In outline:
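Yeast carrying a defined DNA repair defect were exposed to test compounds, and growth was compared with vehicle-treated controls to give percent inhibition.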

The nature of experiment [2]: NCI Yeast Anticancer Drug Screen. Data for the mec2-1 strain (AID 157). The note with it: S. cerevisiae mec2-1 strain, at 50.0 µM, active compounds read high. In outline:
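Growth inhibition is read against vehicle-treated controls after compound exposure of the mec2-1 yeast strain, which is defective in DNA damage repair or cell cycle control.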

Experiment [3] is described as follows: NCI Yeast Anticancer Drug Screen. Data for the sgs1 mgt1 strain (AID 161).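 Further: 0% = growth of cultures given vehicle only.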 Particulars: S. cerevisiae sgs1 mgt1 strain, at 50.0 µM, active compounds read high. An outline of the steps: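 Yeast cells carrying a defined DNA-repair defect were exposed to test compounds. Growth inhibition was measured relative to vehicle-treated controls.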
A short description of experiment [4]: NCI Yeast Anticancer Drug Screen. Data for the cln2 rad14 strain (AID 165).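 Further: 0% = growth equal to vehicle treated cultures.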 Particulars: S. cerevisiae cln2 rad14 strain, at 50.0 µM, active compounds read high. In outline: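 Growth inhibition, relative to vehicle-treated controls, is the read-out. The test organism is a yeast strain with defined genetic alterations, cln2 rad14.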
Experiment [5] can be described thus: NCI Yeast Anticancer Drug Screen. Data for the bub3 strain (AID 167). The note with it: S. cerevisiae bub3 mutant strain, at 50.0 µM, active compounds read high. An outline of the steps:
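Compounds were applied to a genetically altered yeast strain carrying a cell-cycle control defect. Growth inhibition was scored against vehicle-treated controls.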

The nature of experiment [6]: NCI Yeast Anticancer Drug Screen. Data for the mlh1 rad18 strain (AID 175). Particulars: S. cerevisiae mlh1 rad18 strain growth inhibition; at 50.0 µM; active compounds read high. An outline of the steps: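 Cells of a genetically altered yeast strain, deficient in DNA damage repair, were treated with compound. Their growth was then compared with that of vehicle-treated cultures to give inhibition.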

About 79,000 compounds went through this panel and 15% of them were active in at least one assay; those are over-represented in the sample as a whole. A number with no mark means an inactive call. Active and inactive are the calls of the source. No stated cut-off is given here; in the data, active means growth inhibition above about 70%; inactive means the rest.

Growth inhibition data for 19 compounds are collected here from PubChem BioAssay (NCI).

As to `NC(=O)c1cccc(NC=O)c1`, the growth inhibition in experiment [1] was 5.3%; in experiment [2], 6%; in experiment [3], 22.1%; in experiment [4], 29.7%; in experiment [5], 4.45%; in experiment [6], 25.8%.
`c1ccc(CC2COC(c3cccs3)=N2)cc1` (centres undefined): the growth inhibition is 26.9% in experiment [1]; -13.2% in experiment [2]; 21.6% in experiment [3]; 18.1% in experiment [4]; 31.2% in experiment [5]; 9% in experiment [6].
In the case of `COC(=O)c1cccc2c1Cc1cc(N)ccc1-2`, the growth inhibition in experiment [1] is -7.9%; in experiment [2] it was -16.8%; in experiment [3], -19.6%; in experiment [4], -21.4%; in experiment [5], 9.7%; in experiment [6], -12.2%.
Regarding `c1ccc2c3c(ccc2c1)Oc1ccc2ccccc2c1C3CCC1c2c(ccc3ccccc23)Oc2ccc3ccccc3c21`, the growth inhibition in experiment [1] was -8.75%; in experiment [2] it was -19.6%; in experiment [3] it was -4.9%; in experiment [4] it was 1.5%; in experiment [5], -17.2%; in experiment [6], 7.75%.
For `CCC(CCC(=O)O)C1CCCCC1` (centres undefined), the growth inhibition is 29.1% in experiment [1]; 20.9% in experiment [2]; 31.1% in experiment [3]; 45.9% in experiment [4]; 46.1% in experiment [5]; 13.2% in experiment [6].
For `O=C(CN(C(=O)OC12CC3CC(CC(C3)C1)C2)C(=O)OC12CC3CC(CC(C3)C1)C2)Oc1ccc([N+](=O)[O-])cc1`, the growth inhibition is 7.75% in experiment [1]; 7.15% in experiment [2]; 7.35% in experiment [3]; 31.8% in experiment [4]; 13.6% in experiment [5]; -0.85% in experiment [6].
As to `O=C1C=C(Nc2ccccc2C(=O)CC(=O)C(=O)Nc2ccc(Cl)cc2)c2ccccc2C1=O`, the growth inhibition is 5.05% in experiment [1]; 0.95% in experiment [2]; 6.9% in experiment [3]; -3.05% in experiment [4]; 42.5% in experiment [5]; 9.8% in experiment [6].
As for `COc1ccc(C(=O)CC2=NC3NN(c4ccccc4)C(=O)C3=C2CC(=O)c2ccc(OC)cc2)cc1` (centres undefined), the growth inhibition is 48.1% in experiment [1]; 32.1% in experiment [2]; 55.5% in experiment [3]; 23.8% in experiment [4]; -2.25% in experiment [5]; 31.8% in experiment [6].
As for `OCC1COc2ccc(Cl)cc2O1` (centres undefined) (tested in a mixture with another compound), the growth inhibition in experiment [1] was -10.3%; in experiment [2], -7.3%; in experiment [3], 2.65%; in experiment [4], 16.8%; in experiment [5] it was 6.85%; in experiment [6] it was 4.8%.
On to `CC/C(=N/NS(=O)(=O)c1ccc(C)cc1)c1ccc(O)cc1`, for which the growth inhibition in experiment [1] is 22.7%; in experiment [2], 18.1%; in experiment [3] it was 7.9%; in experiment [4], 36.8%; in experiment [5] it was 25.5%; in experiment [6] it was 46.6%.
As for `Cc1ccc(S(=O)(=O)C2=c3nc4ccccc4cc3=C3C(=O)c4ccccc4C(=O)C32)cc1` (centres undefined), the growth inhibition in experiment [1] is -14.3%; in experiment [2], -18.9%; in experiment [3], -20.8%; in experiment [4], -75.9%; in experiment [5] it was -24.4%; in experiment [6], -3.7%.
Consider `Cc1ccnc2ccccc12`, for which the growth inhibition in experiment [1] is 0.15%; in experiment [2], 1.55%; in experiment [3], -1.6%; in experiment [4], -3.2%; in experiment [5], -2.15%; in experiment [6], -11.4%.
In the case of `O=C(O)c1cc2ccccc2c2cc3ccccc3cc12`, the growth inhibition is 28.6% in experiment [1]; 39% in experiment [2]; 26.6% in experiment [3]; 57.3% in experiment [4]; 33.2% in experiment [5]; 70.8% (active) in experiment [6].
`CCOC(=O)c1ccc(Nc2cnc3ccc(C(F)(F)F)cc3n2)cc1`: the growth inhibition in experiment [1] was 14.4%; in experiment [2], -2.35%; in experiment [3], 24.9%; in experiment [4], 14.9%; in experiment [5] it was 30.9%; in experiment [6], -32.8%.
Take `CC(=O)OCC1OC(n2c(Br)nc3c(N)ncnc32)C(O)C1O` (centres undefined): the growth inhibition in experiment [1] is -3.35%; in experiment [2] it was -4.5%; in experiment [3], -16.4%; in experiment [4] it was -12.2%; in experiment [5] it was -0.7%; in experiment [6], -29.4%.
`CC(C)OCN1COCN=C1NC#N`: the growth inhibition in experiment [1] is 38.2%; in experiment [2] it was 12.2%; in experiment [3], 23.1%; in experiment [4], 28.7%; in experiment [5], -10.4%; in experiment [6], 33%.
As for `Nc1ccc(CC(=O)O)cc1S(=O)(=O)O`, the growth inhibition is 25.8% in experiment [1]; -18.4% in experiment [2]; 4% in experiment [3]; 9.1% in experiment [4]; 4.25% in experiment [5]; 26.6% in experiment [6].
For the compound `CCOC(=O)NNC(C)(C)C`, the growth inhibition in experiment [1] was 4.15%; in experiment [2] it was 4.35%; in experiment [3] it was 4.5%; in experiment [4] it was 21.8%; in experiment [5], -9%; in experiment [6], -3.7%.
As to `Cc1ccc(-n2c(=S)n(-c3ccccc3C)c3nc4ccccc4nc2/c3=N\Nc2ccccc2)cc1`, the growth inhibition in experiment [1] was -6.85%; in experiment [2], 3.5%; in experiment [3] it was -14.8%; in experiment [4], -16.1%; in experiment [5] it was 1.3%; in experiment [6] it was -22.1%.
